Measurements: PubChem BioAssay (Tox21)
Inconclusive results are not listed. The source made the active and inactive calls. Unless noted, calls come from the whole dose curve; as a rule, active = well fitted curve in the direction sought with a large enough effect in the repeat runs; inconclusive = weak or mixed curves; inactive = no such curve, though single readings can be large; an effect the other way counts as inactive or inconclusive.

Tests used:
[1] = qHTS assay to identify small molecule agonists of H2AX (AID 1224845; active = well fitted activation curve with a large enough effect in the signal ratio in the repeat runs, not every such curve was filed as active; the % refers to the signal ratio)
Procedure, shortened: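 Phospho-H2AX Ser139 measured by HTRF (ex 320 nm; em 665 and 620 nm) after 24 hr antibody incubation. Compounds, 15 concentrations, 0.76% DMSO, were applied to CHO-K1 cells for 3hr at 37C before lysis.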

[2] = qHTS assay to identify small molecule agonists of the hypoxia (HIF-1) signaling pathway (AID 1224846; active = well fitted activation curve with a large enough effect in the signal ratio in the repeat runs, not every such curve was filed as active; the % refers to the signal ratio)
Procedure, shortened: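 A low-serum medium (0.5% dialyzed FBS) holding 2,000 HRE-bla ME-180 cells per well is preincubated for 5 hrs, dosed with compounds by pintool, and kept a further 17 hrs at 37C, 5% CO2 before CCF4-AM FRET detection of beta-lactamase.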

[3] = qHTS assay to identify small molecule agonists of H2AX - cell viability counter screen (AID 1224847; calls by dose curve; note: top concentration of the series differs between compounds; nearly all actives have a fitted effect of over 30% in size)
Procedure, shortened: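 Compounds tested at 15 concentrations were incubated 3 hr at 37C with wild-type CHO-K1 cells; cellular ATP-based luminescence (CellTiter-Glo) indicated viability.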

[4] = qHTS assay to identify small molecule antagonists of the estrogen related receptor (ERR) signaling pathway from Tox21 library (AID 1224848); note: nearly all actives have a fitted effect of over 50% in size; note: potency is the fitted concentration of half-maximal effect
Procedure, shortened: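 Reading was by luminescence 30 min after ONE-Glo addition. Before that, ERR cells at 2,000 per well had rested 6 h at 37 C/5% CO2 and then received pin-tooled compounds in DMSO for 18 h at 37 C.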

[5] = qHTS assay to identify small molecule agonists of the estrogen related receptor (ERR) signaling pathway from Tox21 library (AID 1224849; calls by dose curve; note: nearly all actives have a fitted effect of over 15% in size); conditions: ERR reporter cell line, ONE-Glo luciferase, 18 h; at 92.4 µM (top of the series) unless noted
Procedure, shortened: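 Screening used an NTP-provided ERR luciferase cell line. Compounds in DMSO were added 6 h after seeding and left 18 h at 37 C before a 30 min ONE-Glo step and luminescence reading.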

[6] = qHTS RealTime-Glo MT Cell Viability Assay in HepG2 cells - 24 hour (AID 1224867); note: nearly all actives have a fitted effect of over 50% in size; note: potency is the fitted concentration of half-maximal effect
Procedure, shortened: (§1)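 Compound treatment began 5 h after plating HepG2 cells (600/well) with NanoLuc luciferase and prosubstrate. Plates stayed at 37 C for 40 h; luminescence was captured at six time points, 0 h through 40 h.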

[7] = qHTS RealTime-Glo MT Cell Viability Assay in HEK293 cells - 32 hour (AID 1224868); note: nearly all actives have a fitted effect of over 50% in size; note: potency is the fitted concentration of half-maximal effect
Procedure, shortened: (§2)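 Quantitative high-throughput screen of the Tox21 10K library in HEK293: cells and RealTime-Glo reagents plated together, compound added at 5 h, luminescence monitored through 40 h at 37 C.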

[8] = qHTS RealTime-Glo MT Cell Viability Assay in HepG2 cells - 40 hour (AID 1224870); note: nearly all actives have a fitted effect of over 50% in size; note: potency is the fitted concentration of half-maximal effect
Procedure, shortened: (§3)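 Real-time viability: cells seeded at 600 per well together with NanoLuc and cell-permeant prosubstrate, compounds added after 5 h incubation. Luminescence tracked at 0, 8, 16, 24, 32 and 40 h of exposure.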

[9] = A CellTox Green Cytotoxicity Assay to monitor cytotoxicity in HEK293 cells - 40 hour (AID 1224871); note: nearly all actives have a fitted effect of over 45% in size; note: potency is the fitted concentration of half-maximal effect
Procedure, shortened: (§4)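 Fluorescence intensity, read at 0, 8, 16, 24, 32 and 40 h of compound treatment, reflected dye binding to DNA of dead HEK293 cells; compounds (23 nL, DMSO) were added 5 h after plating cells with reagent.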

[10] = qHTS RealTime-Glo MT Cell Viability Assay in HEK293 cells - 16 hour (AID 1224872); note: nearly all actives have a fitted effect of over 50% in size; note: potency is the fitted concentration of half-maximal effect
Procedure, shortened: as §2

[11] = qHTS RealTime-Glo MT Cell Viability Assay in HepG2 cells - 8 hour (AID 1224873); note: nearly all actives have a fitted effect of over 55% in size
Procedure, shortened: as §3

[12] = qHTS RealTime-Glo MT Cell Viability Assay in HEK293 cells - 40 hour (AID 1224874); conditions: RealTime-Glo luminescence; max response: active compounds read low; note: nearly all actives have a fitted effect of over 50% in size; note: potency is the fitted concentration of half-maximal effect
Procedure, shortened: (§5)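 Viable HEK293 cells reduce a cell-permeant prosubstrate; the product diffuses out and is consumed by NanoLuc in the medium to give light. Compounds went in after a 5 h incubation and plates were read over the treatment course.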

[13] = qHTS RealTime-Glo MT Cell Viability Assay in HepG2 cells - 32 hour (AID 1224877); note: nearly all actives have a fitted effect of over 55% in size; note: potency is the fitted concentration of half-maximal effect
Procedure, shortened: as §1

[14] = A CellTox Green Cytotoxicity Assay to monitor cytotoxicity in HepG2 cells - 24 hour (AID 1224878); note: nearly all actives have a fitted effect of over 45% in size; note: potency is the fitted concentration of half-maximal effect
Procedure, shortened: (§6)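 Using 1536-well format, dye-containing HepG2 suspension was seeded, allowed 5 h at 37 C/5% CO2, dosed by pintool with compounds, positive and negative controls, and imaged for fluorescence across 40 h.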

[15] = A CellTox Green Cytotoxicity Assay to monitor cytotoxicity in HepG2 cells - 40 hour (AID 1224879); note: nearly all actives have a fitted effect of over 40% in size; note: potency is the fitted concentration of half-maximal effect
Procedure, shortened: as §6

[16] = qHTS RealTime-Glo MT Cell Viability Assay in HEK293 cells - 0 hour (AID 1224880); note: top concentration of the series differs between compounds; nearly all actives have a fitted effect of over 45% in size
Procedure, shortened: as §5

[17] = A CellTox Green Cytotoxicity Assay to monitor cytotoxicity in HEK293 cells - 32 hour (AID 1224881); note: nearly all actives have a fitted effect of over 40% in size; note: potency is the fitted concentration of half-maximal effect
Procedure, shortened: as §4

[18] = A CellTox Green Cytotoxicity Assay to monitor cytotoxicity in HEK293 cells - 0 hour (AID 1224869); note: nearly all actives have a fitted effect of over 50% in size
Procedure, shortened: as §4

[19] = A CellTox Green Cytotoxicity Assay to monitor cytotoxicity in HEK293 cells - 24 hour (AID 1224875); note: nearly all actives have a fitted effect of over 45% in size
Procedure, shortened: as §4

[20] = A CellTox Green Cytotoxicity Assay to monitor cytotoxicity in HepG2 cells - 16 hour (AID 1224876); note: nearly all actives have a fitted effect of over 45% in size
Procedure, shortened: as §6
% is set by controls: 0 for no effect and ±100 for the full control effect.

CN1CCC(N(Cc2cccs2)c2ccccc2)CC1
inactive: Potency [1] | Potency [2] | Potency [3] | Potency [4] | activity change, positive = activation [5] 0.685% [at 42.5 µM] | Potency [6] | Potency [7] | Potency [8] | Potency [10] | Potency [11] | max response [12] -14.7% | Potency [13] | Potency [16]
active: Potency [9] 19 µM | Potency [14] 10.7 µM | Potency [15] 21.3 µM | Potency [17] 21.3 µM

COc1cc2nc(N(C)CCCNC(=O)C3CCCO3)nc(N)c2cc1OC (stereo unspecified)
inactive: Potency [1] | Potency [2] | Potency [3] | activity change, positive = activation [5] -34.3% [at 42.5 µM] | Potency [6] | Potency [18] | Potency [8] | Potency [9] | Potency [11] | Potency [19] | Potency [20] | Potency [13] | Potency [14] | Potency [15] | Potency [16] | Potency [17]
active: Potency [4] 9.44 µM

Cc1ncc(CO)c(C=O)c1O
inactive: Potency [1] | Potency [2] | Potency [3] | Potency [4] | activity change, positive = activation [5] 2.22% [at 42.5 µM] | Potency [6] | Potency [7] | Potency [18] | Potency [8] | Potency [9] | Potency [10] | Potency [11] | max response [12] 0.556% | Potency [19] | Potency [20] | Potency [13] | Potency [14] | Potency [15] | Potency [16] | Potency [17]

O=C1CCC(=O)O1
inactive: Potency [1] | Potency [2] | Potency [3] | Potency [4] | activity change, positive = activation [5] 5.7% | Potency [6] | Potency [7] | Potency [18] | Potency [8] | Potency [9] | Potency [10] | Potency [11] | max response [12] 3.63% | Potency [19] | Potency [20] | Potency [13] | Potency [14] | Potency [15] | Potency [16] | Potency [17]

CC(=O)[O][Al]
inactive: Potency [1] | Potency [2] | Potency [3] | Potency [4] | activity change, positive = activation [5] 0.0434% | Potency [6] | Potency [7] | Potency [18] | Potency [8] | Potency [9] | Potency [10] | Potency [11] | max response [12] 3.87% | Potency [19] | Potency [20] | Potency [13] | Potency [14] | Potency [15] | Potency [16] | Potency [17]

C[Si](C)(CCCN)O[Si](C)(C)CCCN
inactive: Potency [1] | Potency [2] | Potency [3] | Potency [4] | activity change, positive = activation [5] -0.594% | Potency [6] | Potency [7] | Potency [18] | Potency [8] | Potency [9] | Potency [10] | Potency [11] | max response [12] -16% | Potency [19] | Potency [13] | Potency [14] | Potency [15] | Potency [16] | Potency [17]

O=C(OCCCCCCOC(=O)c1ccccc1)c1ccccc1
inactive: Potency [1] | Potency [2] | Potency [3] | Potency [4] | activity change, positive = activation [5] 1.59% | Potency [6] | Potency [18] | Potency [8] | Potency [9] | Potency [11] | Potency [13] | Potency [14] | Potency [15] | Potency [16] | Potency [17]

C[C@@H](c1ncncc1F)C(O)(Cn1cncn1)c1ccc(F)cc1F (stereo partly specified)
inactive: Potency [1] | Potency [2] | Potency [3] | Potency [4] | activity change, positive = activation [5] -0.316% [at 42.5 µM] | Potency [6] | Potency [7] | Potency [18] | Potency [8] | Potency [9] | Potency [10] | Potency [11] | max response [12] 3.08% | Potency [19] | Potency [20] | Potency [13] | Potency [14] | Potency [15] | Potency [16] | Potency [17]

O=C(NCC1CN(c2ccc(N3CCOCC3=O)cc2)C(=O)O1)c1ccc(Cl)s1 (stereo unspecified)
active: Potency [4] 23.7 µM
inactive: Potency [1] | Potency [2] | Potency [3] | activity change, positive = activation [5] -38.4% [at 42.5 µM] | Potency [6] | Potency [7] | Potency [18] | Potency [8] | Potency [9] | Potency [10] | Potency [11] | max response [12] -20.3% | Potency [19] | Potency [13] | Potency [16] | Potency [17]

C1CCCNCCC1
inactive: Potency [1] | Potency [2] | Potency [3] | Potency [4] | activity change, positive = activation [5] -2.25% | Potency [6] | Potency [7] | Potency [18] | Potency [8] | Potency [9] | Potency [10] | Potency [11] | max response [12] -5.84% | Potency [19] | Potency [20] | Potency [13] | Potency [14] | Potency [15] | Potency [16] | Potency [17]

CCN(CC)CCNc1ccc(CNC=O)c2sc3ccc(OC)cc3c(=O)c12
active: Potency [4] 2.73 µM | Potency [6] 21.9 µM | Potency [7] 17.4 µM | Potency [8] 17.4 µM | Potency [9] 19.5 µM | Potency [10] 27.5 µM | Potency [12] 8.71 µM | Potency [13] 19.5 µM
inactive: Potency [1] | Potency [2] | Potency [3] | activity change, positive = activation [5] -41.1% | Potency [18] | Potency [19] | Potency [14] | Potency [16] | Potency [17]

C=CCOC(=O)CCC1CCCCC1
inactive: Potency [1] | Potency [2] | Potency [3] | Potency [4] | activity change, positive = activation [5] -4.2% | Potency [6] | Potency [7] | Potency [18] | Potency [8] | Potency [9] | Potency [10] | Potency [11] | max response [12] 4.81% | Potency [19] | Potency [20] | Potency [13] | Potency [14] | Potency [16] | Potency [17]
